Columns and labels:
CHO = experiment: % viability of CHO cells (MTT); higher = less toxic; settings: 48 h
Method in brief: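 Viability was given as a percentage of untreated cells and measured colorimetrically by the tetrazolium (MTT) assay. Before this, CHO cells at 10^6 cells/well in 200 µL attached overnight, then received fresh medium containing compound at 2 or 20 µM for 48 h.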

HepG2-A16-CD81 = experiment: % inhibition of HepG2 viability (CellTiter-Glo); higher = more toxic; settings: 5 µM
[1] = system: Plasmodium falciparum NF54 stage IV/V gametocytes; experiment: % inhibition of gametocyte viability (PrestoBlue); higher = more inhibition; settings: 48 h
Method in brief: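 Values are percent inhibition of gametocyte viability, normalised to vehicle and kill controls in a single run. Stage IV/V NF54 gametocytes (2% gametocytaemia, 5% haematocrit, 100 µL/well) were held with compound at 1 or 5 µM for 48 h at 37 °C, stationary and hypoxic. Viability was read as 612 nm fluorescence on 70 µL of supernatant after a 2 h incubation with 10 µL PrestoBlue.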

[2] = system: Plasmodium falciparum NF54 asexual blood stage; experiment: % inhibition of asexual blood stage proliferation (pLDH); higher = more inhibition; settings: 72 h
Method in brief: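 Using 96-well plates, the screen was run twice on separate occasions with Plasmodium falciparum NF54 ring-stage cultures at 1% haematocrit and 2% parasitaemia. Each culture was exposed to compound at 2 or 20 µM for 72 h at 37 °C under a gas mix of 4% CO2, 3% O2 and 93% N2. After incubation, the parasite lactate dehydrogenase assay was read colorimetrically at 620 nm. From this readout, percent inhibition of asexual proliferation was derived against control wells.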

[3] = system: Plasmodium falciparum NF54 stage IV/V gametocytes; experiment: % inhibition of gametocyte viability (ATP bioluminescence); higher = more inhibition; settings: 24 h
Method in brief: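 Viability of stage IV/V NF54 gametocytes is given as percent inhibition, normalised to control wells in a single run. Gametocytes enriched on density gradients were seeded at 30,000 per well in 96-well plates with compound at 1 or 5 µM and held at 37 °C for 24 h. ATP was then read with the Promega BacTiter Glo bioluminescence system.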

[4] = system: Plasmodium falciparum NF54 stage IV/V gametocytes; experiment: % inhibition of gametocyte viability (luciferase reporter); higher = more inhibition; settings: 48 h
Method in brief: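 Percent inhibition was normalised to controls from a single run. Stage IV/V gametocytes of the NF54-Pfs16-GFP-Luc line, at 2% gametocytaemia and 2% haematocrit, were exposed to compound at 1 or 5 µM for 48 h at 37 °C under stationary, hypoxic conditions. Luminescence was then read from 30 µL lysate mixed with 30 µL Promega luciferin substrate on a GloMax-Multi+ reader with 10 s integration.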

[5] = system: Plasmodium berghei ANKA liver stage in HepG2-A16-CD81; experiment: % inhibition of liver stage parasite viability (luciferase); higher = more inhibition; settings: 5 µM; 48 h
Procedure: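 Single-concentration screen of the MMV Pandemic Response Box. P. falciparum NF54 asexual blood stages: pLDH assay, 72 h at 37 °C, 2 and 20 µM, n=2. Stage IV/V gametocytes (NF54): luciferase reporter (NF54-Pfs16-GFP-Luc, 48 h), ATP bioluminescence (24 h) and PrestoBlue (48 h) at 1 and 5 µM, n=1. P. berghei liver stage (luciferase in HepG2-A16-CD81, 48 h post infection) at 5 µM, n=4. All normalised to DMSO and kill controls as % inhibition.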
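For % inhibition of HepG2 viability (CellTiter-Glo) in this document: HepG2-A16-CD81 hepatoma cells plated as in the liver-stage assay but without sporozoites, with DMSO wells as negative and 25 µM puromycin as positive control.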

Row | Compound | % viability of CHO cells (CHO; 2 µM) [%] | % viability of CHO cells (CHO; 20 µM) [%] | % inhibition of HepG2 viability (HepG2-A16-CD81) [%] | % inhibition of gametocyte viability ([1]; 1 µM) [%] | % inhibition of gametocyte viability ([1]; 5 µM) [%] | % inhibition of asexual blood stage proliferation ([2]; 2 µM) [%] | % inhibition of asexual blood stage proliferation ([2]; 20 µM) [%] | % inhibition of gametocyte viability ([3]; 1 µM) [%] | % inhibition of gametocyte viability ([3]; 5 µM) [%] | % inhibition of gametocyte viability ([4]; 1 µM) [%] | % inhibition of gametocyte viability ([4]; 5 µM) [%] | % inhibition of liver stage parasite viability [5] [%]
1 | CN(C)CCNC(=O)c1cccc2cccnc12 | 70.5 | 19.6 | -1.05 | < 0 | < 0 | 9.84 | -0.35 | < 0 | < 0 | < 0 | 10.1 | 16.5
2 | O=C(Nc1ccc(-c2ccccc2)cc1)C1=C(O)C(Cc2ccccc2)OC1=O (stereo not given) | 93.6 | 90.4 | 13.1 | < 0 | 13.8 | 39.5 | 101 | < 0 | < 0 | < 0 | < 0 | 44.3
3 | O=c1ccc2ncc(=O)n3c2n1CC3CN1CCC(NCc2cc3c(cn2)OCCC3)CC1 (stereo not given) | 124 | 97.3 | 6.64 | < 0 | 28.4 | 12.5 | 40.4 | 0.762 | < 0 | < 0 | < 0 | 23.7
4 | CCOC(=O)N1CCN(c2ccc(Cl)cc2)CC1 | 90.5 | 83.4 | -3.4 | 17.5 | < 0 | 6.16 | 24.1 | < 0 | < 0 | < 0 | 8.21 | 29.3
5 | CCC(CC)[C@H](NC(C)=O)[C@@H]1[C@H](O)[C@@H](C(=O)O)C[C@H]1NC(=N)N | 88.2 | 59.8 | -1.38 | < 0 | < 0 | 31 | 22.4 | < 0 | < 0 | 0.62 | 2.25 | 24.4
6 | CCc1oc2ccccc2c1C(=O)c1ccc(O)cc1 | 152 | 112 | 9.97 | < 0 | 17.5 | 29.1 | 6.67 | < 0 | < 0 | < 0 | 9.06 | 39.9
7 | OC(Cn1cncn1)(Cn1cncn1)c1ccc(F)cc1F | 76.1 | -3.55 | -1.31 | < 0 | < 0 | -1.25 | -5.32 | < 0 | < 0 | < 0 | < 0 | 19.2
8 | CCc1cc(O)c(Oc2cccnc2N)cc1F | 64.8 | 62.9 | -0.638 | < 0 | < 0 | 8.28 | 20.8 | < 0 | < 0 | < 0 | < 0 | 18.6
9 | CCCCc1ccc(-c2nc(C)c(C(=O)OC)s2)cc1 | 113 | 102 | 0.116 | 5.41 | 22.1 | 36.8 | 59.2 | < 0 | < 0 | < 0 | < 0 | -103
10 | CCCCN1C[C@H](O)[C@@H](O)[C@H](O)[C@H]1CO | 104 | 108 | -0.43 | < 0 | 1.8 | 18.5 | 43.4 | 3.94 | < 0 | < 0 | < 0 | 10.9
11 | Nc1ccc(-c2nc3cc(C(F)(F)F)ccc3n2C23CC4CC(CC(C4)C2)C3)cc1 | 97.3 | 130 | -7.13 | 22.2 | 19.2 | 10.3 | 67.9 | < 0 | < 0 | < 0 | < 0 | 20.5
12 | O=C(O)c1sccc1S(=O)(=O)n1ccc2cc(Br)ccc21 | 93.4 | 97.8 | -1.44 | 12.3 | 30.7 | 49.8 | 84.9 | < 0 | < 0 | < 0 | < 0 | 8.54
13 | Fc1ccc(-c2nc(-c3c[nH]c4ccc(Br)cc34)[nH]c2-c2ccc(F)cc2)cc1 | 97.3 | -2.96 | 1.87 | < 0 | < 0 | 74 | 83.7 | < 0 | < 0 | < 0 | < 0 | 27.7
14 | Fc1ccc2c(/C=C/c3cccnc3)c[nH]c2c1 | 107 | 117 | 0.955 | < 0 | 6.61 | 4.51 | 61.2 | < 0 | < 0 | < 0 | < 0 | -23.8
15 | CCN(CC)CCn1c(=N)n(CC(O)COc2ccc(Cl)cc2Cl)c2ccccc21 (stereo not given) | 98.9 | 0.284 | 2.98 | < 0 | < 0 | 95.4 | 101 | 82.2 | 90.7 | < 0 | 91.6 | 42.1
16 | O=[N+]([O-])/C(Br)=C/c1ccc(Br)o1 | 89.2 | 99.8 | -4.63 | 23.1 | 57 | 27.6 | 2.9 | 6.32 | 14.3 | 4.3 | 49.5 | –
17 | Cc1c[nH]c(=O)nc1NCc1ccccc1 | 36.1 | 22.7 | -0.05 | 6.6 | 11.5 | 22.3 | 60.5 | < 0 | < 0 | < 0 | 4.07 | 18.3
18 | Cc1cc(C)n2nc(C(=O)NS(=O)(=O)c3c(C)cccc3OC(F)(F)F)nc2n1 | 110 | 122 | 8.44 | 33.8 | 85.1 | 33.6 | 59.9 | < 0 | < 0 | 14.1 | 14.2 | 37
19 | CCCCC(CC)CNC(=N)NC(=N)NCCCCCCNC(=N)NC(=N)NCC(CC)CCCC (stereo not given) | 101 | 124 | 57.5 | 44.5 | 79.2 | 92.1 | 87.5 | 66.4 | 93.8 | 98.7 | 100 | 74
20 | CC(C)(C)c1cc(CCC(=O)N2CCC2)cc(C(C)(C)C)c1O | 94.2 | 74.4 | 0.292 | < 0 | < 0 | 4.95 | 69.6 | < 0 | < 0 | < 0 | < 0 | 21.9
21 | Cn1cc(NC(=O)c2cc(NC(=O)c3ccc(/C=C/c4cnc5ccccc5c4)cc3)cn2C)cc1C(=O)NCCN1CCOCC1 | 34.6 | 14.9 | -5.82 | 18.3 | 55.1 | 68.7 | 94 | 22.3 | 15.5 | 64.1 | 67.1 | 85.8
22 | Clc1cc2nc(C3CCNCC3)n(Cc3ccc(CNCCc4cnc[nH]4)cc3)c2cc1Cl | 88.7 | 96.1 | 2.02 | < 0 | 1.67 | 27.7 | 98 | < 0 | 0.428 | < 0 | < 0 | 45.7
23 | CO/N=C(\C(=O)N[C@@H]1C(=O)N2C(C(=O)OCOC(=O)C(C)(C)C)=C(/C=C\c3scnc3C)CS[C@H]12)c1csc(N)n1 | 146 | 60.3 | -3.45 | < 0 | 1.37 | 7.74 | 37.7 | 0.449 | 5.98 | < 0 | 22.6 | 34

— the supplement of paper PMC7801607
